Bioassay records (PubChem)
Rows were chosen to be rich in hits. Some 11% of all compounds tested hit in one or more screens of this group.
OTUD3 inh: blocks human OTUD3 ubiquitin-rhodamine cleavage. Q5T2D3. purified OTUD3, Ub-rhodamine fluorescence, 2 h. inhibition, % at 25 µM. 47,000 compounds, 0.7% hits
USP17 inh: inhibitors of human USP17 deubiquitinase; A8MUK1; purified USP17, Ub-rhodamine cleavage fluorescence, 3 h; inhibition, % at 50 µM; 47,000 compounds, 6.5% hits; AID 1645855
USP28 inh: blocks human USP28 ubiquitin-rhodamine cleavage; purified USP28, Ub-rhodamine cleavage fluorescence, 30 min; inhibition, % at 25 µM; 47,000 compounds, 3% hits
USP30 block: human USP30 deubiquitinase inhibition; AID 1645860; purified USP30, Ub-rhodamine cleavage fluorescence; 47,000 compounds, 5.3% hits; Q70CQ3; inhibition, % at 25 µM
* marks the source's active call; other numbers are inactive results. Cut-off read from the data, not from the text of the source: active = inhibition above about 30%; inactive = the rest.

SMILES | OTUD3 inh | USP17 inh | USP28 inh | USP30 block
O=C1CC(C(=O)Nc2ccccc2F)n2nc(-c3ccccc3)cc2N1 (configuration not stated) | 1.6 | 78.4* | 55.9* | 15.4
N#Cc1cn(CC(=O)N2CCc3ccccc32)c2ccccc12 | 2.0 | -18.3 | 51.9* | 53.3*
CCc1ccc(NC(=O)N2CC[C@@H]3CN(C)S(=O)(=O)[C@@H]3CC2)cc1 | 8.1 | 7.4 | 8.8 | 18.8
COc1cccc(-n2nnc(C(=O)Nc3ccc(Cl)cc3)c2C)c1 | -5.6 | 12.0 | -0.1 | 14.4
O=C(c1cc(C2CC2)on1)N1CCc2ccccc2C1 | -2.8 | -4.7 | 0.0 | -33.4
COc1ccccc1-c1noc2ncnc(NCc3ccco3)c12 | 1.3 | -1.2 | -0.1 | -23.2
CC(=O)c1ccc(NC(=O)CCNS(=O)(=O)c2ccc3c(c2)CCC(=O)N3)cc1 | -8.2 | -13.3 | -0.7 | -19.9
CCC(=O)N1CCN(c2ccnc3cc(Cl)ccc23)CC1 | 0.0 | -6.5 | -9.9 | 0.1
COc1ccc(CN2CCN(C(=O)CCc3c(C)noc3C)CC2)cn1 | 5.3 | 1.9 | 5.7 | 3.8
COc1ccccc1OCC(=O)Nc1cccc2ccc(C)nc12 | 4.1 | 47.2* | 4.4 | 33.8*
COc1ccc(-n2nc(C)c3c2NC(=O)CC3C(=O)c2ccc3c(c2)OCCO3)cc1 (configuration not stated) | 7.8 | 10.3 | 12.1 | 22.3
COc1ccc(C2CC(c3ccc(OC)cc3)n3ncnc3N2C(=O)C2CC2)cc1 (configuration not stated) | 7.0 | 9.5 | 10.1 | 37.5*
C[C@]12C(=O)N(c3cccc(C(=O)O)c3)C(=O)N1CCc1c2[nH]c2ccccc12 | 10.1 | 20.1 | 11.0 | 36.3*
O=c1[nH]c2ccccc2c(=O)n1CCc1nc(-c2ccc(F)cc2)no1 | -5.3 | 35.6* | -6.9 | -0.3
COc1ccc(OC)c(CC2(NC(=O)c3ccccc3)N=C3C=CC=CN3C2=O)c1 (configuration not stated) | 16.6 | 21.7 | -2.3 | 30.2*
Cc1c(C(=O)Nc2ccc(F)cc2)nnn1-c1cccc(F)c1 | 9.4 | 28.9 | 9.8 | 36.7*
CC(C)NC(=O)N1CCN(C(=O)Cc2ccccc2)CC2(CC(=O)N(C)C2)C1 (configuration not stated) | -1.1 | -6.9 | -10.9 | 3.3
O=C(Cn1cnc2c(cnn2-c2cccc(Cl)c2)c1=O)N1CCCC1 | -9.4 | -23.0 | -23.3 | -46.3
COc1cc(OC)c(C2CC(=O)Oc3n[nH]c(-c4ccccc4)c32)cc1OC (configuration not stated) | -0.9 | -15.3 | -5.8 | -4.6
Cc1ccc(NC(=O)Cn2cc(S(=O)(=O)N3CCCCCC3)ccc2=O)c(C)c1 | 4.0 | 29.2 | -1.3 | 28.8
O=C(COc1ccc(C2CCCCC2)cc1)Nc1ccc(-c2nn3cnnc3s2)cc1 | 46.2* | 71.6* | 44.9* | 65.8*
COc1ccc(S(=O)(=O)N(C)Cc2cccs2)cc1OC | 18.4 | 11.4 | 68.1* | 27.0
Cc1ccc(NC(=O)c2nnn(-c3ccccc3)c2C)c(C)c1 | -3.0 | 7.0 | -6.3 | 1.3
O=C(NCc1ccc(-c2nc3cnccc3o2)cc1)c1ccccc1Cl | -1.8 | 37.7* | -8.7 | -26.2
CCCOc1ccc(C2C3=C(CC(C)(C)CC3=O)Nc3ccccc3N2C(=O)c2ccccc2)cc1OC (configuration not stated) | 15.0 | 17.9 | 4.9 | 42.4*
SMILES | OTUD3 inh | USP17 inh | USP28 inh | USP30 block
COCCN1C(=O)c2ccccc2C(C(=O)Nc2cccnc2)C1c1cccs1 (configuration not stated) | -2.1 | 3.4 | -5.6 | 0.4
Cc1ccc(CN2C(=O)COc3ccccc3C2=O)cc1 | 15.4 | 19.5 | 38.8* | 27.0
O=C1CC(C(=O)N2CCOCC2)CN1CCc1ccccc1 (configuration not stated) | 6.4 | 5.1 | 2.1 | 1.7
O=S1(=O)CCN(Cc2c(F)cccc2F)c2c(F)nc(N3CCOCC3)c(F)c21 | 0.5 | 66.5* | 1.5 | 2.6
O=C(NCC1CCCO1)c1cc2c(cn1)[nH]c1ccccc12 (configuration not stated) | -8.6 | -38.0 | 33.9* | -58.7
O=[N+]([O-])c1ccc(NCC2COc3ccccc3O2)c(Cl)c1 (configuration not stated) | 10.6 | 7.2 | 72.5* | 25.7
COc1cccc(CNC(=O)C2CCCN(S(=O)(=O)N3CCCCCC3)C2)c1OC (configuration not stated) | 12.7 | 4.5 | 9.5 | 14.8
